In PubChem BioAssay AID720541 (National Center for Advancing Translational Sciences (NCATS), 2013):
Among all 1,300 compounds or so, about 420 (32%) were called active. Roughly 32% stayed inconclusive and do not appear here. The call rests on the fitted dose curve; in most records, active means well fitted inhibition curve with a large enough effect; inconclusive means small, poorly fitted or top-dose-only effect; inactive means no such curve, though single readings can be large or run the other way. This is one part of the list.

Target: C-terminal-binding protein 1 (Homo sapiens) (UniProt Q13363)
Assay: qHTS for Inhibitors of the Phosphatase Activity of Eya2: Carboxyl-terminal binding protein (CtBP) Counterscreen for Cherry-picked Compounds; further: nearly all actives have a fitted effect of over 65% in size
Details: purified protein-protein binding, AlphaScreen, 3 h; series mostly up to 46.1 µM
How it was run: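 AlphaScreen using 25 nM GST-E1A with 25 nM CtBP-6xHIS; compounds at 2.5 nM–46 uM final, 2 h at room temperature, then donor/acceptor beads (20 ug/mL) for 1 h in the dark. Signal normalized to E1A peptide inhibitor (maximum inhibition) and DMSO.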
Potency means the concentration at half of the fitted maximal effect.

Row | Compound | Potency
1 | CCOC(=O)Cc1nnc(NC(=O)CSc2nnc3c(n2)[nH]c2ccccc23)s1 | 15.1 µM (active)
2 | COCCn1c(C)cc(C(=O)COC(=O)c2ccccc2Br)c1C | inactive
3 | CCOC(=O)c1nc(Nc2ccc(Nc3ccccc3)cc2)c2ccccc2n1 | 13.5 µM (active)
4 | C[C@H](CCC(=O)NCC(=O)O)[C@H]1CC[C@H]2[C@@H]3[C@H](O)C[C@@H]4C[C@H](O)CC[C@]4(C)[C@H]3C[C@H](O)[C@]12C | inactive
5 | Cc1nc(-n2[nH]c3c(c2=O)CCCC3)[nH]c(=O)c1Cc1ccccc1 | 13.5 µM (active)
6 | C[C@H](O)[C@@H]1CN2CCc3c([nH]c4ccc(-c5ccc6c(c5)OCO6)cc34)[C@@H]2C[C@@H]1N(C)C(=O)NC1CCCCC1 | inactive
7 | CN(C)c1ccc(C2C=Cc3ccccc32)c2ccccc12 (centres undefined) | 9.53 µM (active)
8 | CNC(=O)c1cc2c(cn1)[nH]c1ccccc12 | inactive
9 | CC(C(=O)c1ccc(Br)cc1)[n+]1cccc2ccccc21 (centres undefined) | inactive
10 | CCC(=O)NC(c1cccs1)c1cc(Cl)c2cccnc2c1O (centres undefined) | 1.69 µM (active)
11 | O=C(O)CCN1C(=O)/C(=C/c2ccc(-c3nc4ccccc4s3)o2)SC1=S | 3.01 µM (active)
12 | CCn1nc(C(=O)Nc2nc(-c3ccccn3)cs2)c2ccccc2c1=O | 3.79 µM (active)
13 | CCOC(=O)c1ncccc1NC(=O)CC(=O)Nc1cccnc1C(=O)OCC | 2.39 µM (active)
14 | Cc1oc2cc([N+](=O)[O-])c(O)c([N+](=O)[O-])c2c1C(=O)c1ccc(Cl)cc1 | 16.9 µM (active)
15 | Cc1cccn2c(=O)c3cc(S(=O)(=O)c4ccc(F)cc4)c(=N)n(Cc4ccco4)c3nc12 | inactive
16 | NC(=O)c1c(NC(=O)c2ccc(N3C(=O)CCC3=O)cc2)sc2c1CCCC2 | 0.478 µM (active)
17 | CN1CCN(C(c2ccccn2)c2cc(Cl)c3cccnc3c2O)CC1 (centres undefined) | 1.51 µM (active)
18 | O=C(Nc1ccc(S(=O)(=O)Nc2cnc3ccccc3n2)cc1)c1ccc(Cl)c([N+](=O)[O-])c1 | 2.13 µM (active)
19 | Cc1ccc(-c2csc(N3CCN(CCCn4c(C(F)(F)F)nc5ccccc54)CC3)n2)cc1 | inactive
20 | COC(=O)c1ccccc1NC1=C/C(=N\S(=O)(=O)c2cccs2)c2ccccc2C1=O | 1.69 µM (active)

Row | Compound | Potency
21 | CN1/C(=C\C=C2/SC(=S)NC2=O)C(C)(C)c2ccccc21 | 12 µM (active)
22 | COc1ccc(C2NC(C(=O)O)Cc3c2[nH]c2ccccc32)cc1CN1CCN(c2ccc(F)cc2)CC1 (centres undefined) | inactive
23 | O=S(=O)(Nc1cccc2cccnc12)c1ccccc1Br | 9.53 µM (active)
24 | CN(C)c1ccc(NC(=O)CC(NCc2ccccn2)C(=O)O)cc1 (centres undefined) | 1.07 µM (active)
25 | COc1ccc(S(=O)(=O)N2CCOCC2)cc1C(=O)Nc1cccc(C(=O)NC2CC2)c1 | 15.1 µM (active)
26 | CC(C)[C@H](NC(=O)c1ccccc1)C(=O)NC1CCCCCCC1 | inactive
27 | O=C(O)CCc1c2ccc(=O)c(O)c-2oc2c(O)c(O)ccc12 | 16.9 µM (active)
28 | Cc1ccc(NC(=O)COc2ccc(S(=O)(=O)N3CCOCC3)cc2)cc1 | inactive
29 | Cc1ccc(CNC(=O)c2ccc(-n3cccc3)cc2)cc1 | inactive
30 | Cc1cc(C)nc(-n2nc(C)cc2NC(=O)c2cc3ccccc3oc2=O)n1 | 4.78 µM (active)
31 | O=c1[nH][nH]cc1C=Nc1cc(Cl)ccc1O | 8.49 µM (active)
32 | O=C(Nc1ccc(F)cc1)c1ccc2[nH]c(=O)c(=O)[nH]c2c1 | 1.9 µM (active)
33 | O=C(Nc1ccc(-c2nc3cccnc3s2)cc1)C1CCCO1 (centres undefined) | inactive
34 | COc1ccc(CCNC(=O)C(=O)NCc2cccs2)cc1OC | inactive
35 | CCOC(=O)c1sc(NC(=O)CSc2nc(O)c(Cc3ccccc3)c(=O)[nH]2)nc1C | 16.9 µM (active)
36 | COc1ccccc1-c1noc2c1C(=O)N(Cc1cn(-c3ccc(Cl)cc3)nn1)CC2 | inactive
37 | CC1C=CCC2C(=O)N(c3ccc(OC(=O)c4cccs4)cc3)C(=O)C12 (centres undefined) | inactive
38 | CCOC(=O)C1CCCN(C2=C(NS(=O)(=O)c3ccc(Br)cc3)C(=O)c3ccccc3C2=O)C1 (centres undefined) | 12 µM (active)
39 | Cc1ccccc1OCCn1cc(C(=S)N2CCN(C)CC2)c2ccccc21 | 15.1 µM (active)
40 | CC(=O)Oc1cccc2c1C(=O)c1c(OC(C)=O)cc(C(=O)O)cc1C2=O | 12 µM (active)

Row | Compound | Potency
41 | Cc1cccc(-n2c(O)c(C=Nc3ccccc3)c3ccccc3c2=O)n1 | inactive
42 | CN(C)c1ccc2nc3ccc(=[N+](C)C)cc-3sc2c1 | inactive
43 | O=C(c1cccc(-n2cccc2)c1)N1CCN(S(=O)(=O)c2ccccc2)CC1 | inactive
44 | CN1/C(=C\C(=S)NC(=O)c2ccccc2Cl)C(C)(C)c2ccccc21 | 15.1 µM (active)
45 | O=C(Nc1ccc(Nc2ccccc2)cc1)c1ccc(Cl)cc1[N+](=O)[O-] | inactive
46 | Cc1nc(NC(=O)c2ccccc2)sc1-c1cc(C(=O)O)nn1Cc1ccccc1 | inactive
47 | CCCC(=O)Nc1ccc(NC(=S)NC(=O)c2cccs2)cc1 | inactive
48 | Cc1cc(O)c(-c2cc(O)c(C)cc2O)cc1O | inactive
49 | Oc1ccc(Cl)cc1CNc1cccc2cccnc12 | 5.36 µM (active)
50 | O=C(NCCC1=CCCCC1)c1[nH]c(C(F)(F)F)nc1-c1ccccc1 | inactive
51 | Nn1c(SCC(=O)Nc2ccc3c(c2)OCCO3)nnc1-c1ccccn1 | 15.1 µM (active)
52 | CCOC(=O)c1ccc(NC(=O)c2nc[nH]c2C(=O)N[C@@H](Cc2ccccc2)C(=O)OC(C)(C)C)cc1 | inactive
53 | CCC(C)N(C(=O)CSc1nc(-c2cccs2)nc2ccccc12)C1CCS(=O)(=O)C1 (centres undefined) | inactive
54 | O=C(Nc1nc2ccc(F)cc2s1)C1=NN(c2ccccc2)C(=O)CC1 | inactive
55 | O=C(O)c1ccc2nc(-c3ccco3)c(-c3ccco3)nc2c1 | 7.57 µM (active)
56 | N#CC1=C(N)n2c(s/c(=C\c3cccs3)c2=O)=C(C#N)C1c1cccs1 (centres undefined) | 13.5 µM (active)
57 | COc1ccc(N2CCN(C(=O)Cc3ccc(Cl)cc3)CC2)cc1 | inactive
58 | C[C@@]12CCC=C[C@H]1[C@H](c1ccc3ccccc3c1/C=C/c1ccccc1)N(Cc1ccccc1)C2=O | inactive
59 | CCCOc1ccc(C2C3=C(Nc4nc(N)[nH]c(=O)c42)c2ccccc2C3=O)cc1 (centres undefined) | 3.79 µM (active)
